According to PubChem BioAssay (NCI):
This is part of a sample that, as a whole, favours compounds with a hit. Of some 83,000 tested, about 20% had one in any assay.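 Compound tested at a single concentration for 48 hours in 96-well plates; a percent growth value below 10 was scored as active.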 Values without a mark were called inactive. Activity calls are given as the source filed them.

system: SF-268 CNS; experiment: NCI-60 one-dose screen, 48 h (100 = growth as untreated, 0 = no growth, -100 = all killed); details: 10 µM unless noted

**Q.** `CN(C)C(=S)N=Nc1c(O)[nH]c2ccccc12` was tested. Which growth did it give?
**A.** 14.6%

**Q.** For `NC(N)=N/N=C(/c1ccccc1)c1ccc(F)cc1`, which growth is on record?
**A.** 14.2%

**Q.** `CC(=O)c1cc2c(N)c(C(=O)Nc3cccc4ccccc34)sc2nc1C` was tested. Which growth did it give?
**A.** 56.3%

**Q.** Which growth does the source give for `O=c1ccccc(-c2ccc(Br)cc2)c1O` here?
**A.** 12.8%

**Q.** With `CCCCC(=O)OCC1OC(n2cnc3c(=S)nc[nH]c32)C(OC(=O)CCCC)C1OC(=O)CCCC` (stereo not given) as the compound, how does the growth read?
**A.** 39%

**Q.** For `CC/C=C\C[C@H]1C/C=C2/C(=O)C=C[C@H]2C/C=C\CCCC(=O)O1`, which growth is on record?
**A.** 39.9%

**Q.** With `CCNc1ncnc2c1cnn2C1CCCO1` (stereo not given) as the compound, how does the growth read?
**A.** 96.9%

**Q.** How did the growth turn out when `C=C1C(=O)O[C@H]2[C@H]1CC/C(COC(=O)NCCc1ccc(OC)c(OC)c1)=C\CC[C@@]1(C)O[C@@H]21` was run?
**A.** 80.3%

**Q.** How did the growth turn out when `O=C(Cc1ccc(/C=C/C(=O)c2ncc[nH]2)cc1)Nc1ccc(F)cc1` was run?
**A.** 27.7%

**Q.** For `Clc1ccc2c(NCCCNc3nc(-n4ccnc4)nc4ccccc34)ccnc2c1`, which growth is on record?
**A.** 89%

**Q.** Which growth does the source give for `CCc1nc(N)nc(N)c1C#CC(C)c1ccc(-c2ccncc2)cc1Cl` (stereo not given) here?
**A.** 16.6%

**Q.** With `Cc1cc2c3ccccc3ccc2[n+]2ccccc12` as the compound, how does the growth read?
**A.** -24.6% (active)

**Q.** For `COc1ccc(SC2c3ccc(C)cc3Oc3nc(N)c(C#N)c(N)c32)cc1` (stereo not given), which growth is on record?
**A.** 2.01% (active)

**Q.** `NC(=NC1C2CC3CC(C2)CC1C3)Nc1ccc(I)cc1` (stereo not given) was tested. Which growth did it give?
**A.** 40.7%

**Q.** For `CC(=O)OCCC/C(=C/c1cc2ccccc2c2ccccc12)[N+](=O)[O-]`, which growth is on record?
**A.** -89.6% (active)

**Q.** Which growth does the source give for `COc1cc(C(=O)/C=C/c2cccnc2Nc2ccc(Cl)cc2)cc(OC)c1OC` here?
**A.** -87.7% (active)

**Q.** `CCOc1ccc(-n2nc(C(=O)Nc3cc(OC)c(OC)c(OC)c3)nc2-c2cc(OC)c(OC)c(OC)c2)cc1` was tested. Which growth did it give?
**A.** 92.1%

**Q.** `CC(=O)Oc1ccc(Cl)cc1CN(C(C)=O)C1CCCCC1` was tested. Which growth did it give?
**A.** 100%

**Q.** With `COc1cc(-c2nn(-c3ccc(Br)cc3)cc2C(=O)O)ccc1O` as the compound, how does the growth read?
**A.** 87.8%

**Q.** `COc1cc2nnc3c4cccnc4[nH]c3c2cc1OC` was tested. Which growth did it give?
**A.** 19.4%

**Q.** With `CCNC(=O)Oc1ccc(/C(=C(\C)c2ccc(Cl)cc2)c2ccc(OCCN(CC)CC)cc2)cc1` as the compound, how does the growth read?
**A.** 51.7%

**Q.** For `CCc1nc(N)nc(N)c1C#CC(C)c1cc(-c2ccnc(C)c2)c2oc(C)nc2c1` (stereo not given), which growth is on record?
**A.** 1.29% (active)

**Q.** How did the growth turn out when `CC1=C(O)C(=O)C(C(C#N)(C#N)C(C#N)C#N)C1` (stereo not given) was run?
**A.** 84.4%

**Q.** With `CN(C)c1ccc(NC(=O)c2ccc(/C=C/C(=O)c3ncc[nH]3)cc2)cc1` as the compound, how does the growth read?
**A.** 56.2%

**Q.** `CN(C)c1ccc(N=Nc2ccccn2)c(O)c1` was tested. Which growth did it give?
**A.** 14.6%

**Q.** How did the growth turn out when `O=C1C=CC(=O)N1c1ccc2c(c1)Cc1cc(F)ccc1-2` was run?
**A.** 99.7%

**Q.** How did the growth turn out when `CCCCn1cnc2c(Sc3c([N+](=O)[O-])ncn3C)nc(N)nc21` was run?
**A.** 102%

**Q.** Which growth does the source give for `NC(CSC(c1ccccc1)(c1ccccc1)c1ccc(Cl)cc1)C(=O)O` (stereo not given) here?
**A.** 16.2%

**Q.** With `Oc1ccc(N=Cc2ccccc2O)cc1` as the compound, how does the growth read?
**A.** 93.4%

**Q.** `Clc1ccc2c(NCCNc3nc(N4CCCCC4)nc4ccccc34)ccnc2c1` was tested. Which growth did it give?
**A.** 2.98% (active)

**Q.** `CCN1CCN(c2nc(NCCCNc3ccnc4cc(Cl)ccc34)c3ccccc3n2)CC1` was tested. Which growth did it give?
**A.** 55.1%

**Q.** For `CCOC(=O)c1sc(Nc2ccc(Cl)cc2)nc1C`, which growth is on record?
**A.** 30%

**Q.** Which growth does the source give for `CN1C(=O)C2(SCC(C(=O)NCc3ccccc3)N2C(=O)C2CCCCC2)c2ccccc21` (stereo not given) here?
**A.** 83.3%

**Q.** `CSc1ccc(-c2ccccc(=O)c2O)cc1` was tested. Which growth did it give?
**A.** 11.5%

**Q.** With `CC(=O)c1cc2c(N)c(C(=O)Nc3cccc(F)c3C)sc2nc1C` as the compound, how does the growth read?
**A.** 94.3%

**Q.** How did the growth turn out when `COc1ccc2c(c1)C(=O)/C(=C/c1ccccn1)CC2` was run?
**A.** 90.8%

**Q.** `O=C(Cc1ccc(/C=C/C(=O)c2ncc[nH]2)cc1)Nc1ccccc1` was tested. Which growth did it give?
**A.** 51.5%

**Q.** Which growth does the source give for `COc1cccc2c1C(=O)c1c(O)c3c(c(O)c1C2=O)C[C@](O)(C(=O)CO)C[C@H]3O[C@@H]1C[C@@H](NC(=O)CCCN(C)C2(c3ccc(F)cc3)CC3CCC2C3)[C@H](O)[C@@H](C)O1` (stereo not given in full) here?
**A.** -82.4% (active)

**Q.** For `COc1cccc2c1C(=O)c1c(O)c3c(c(O)c1C2=O)C[C@](O)(C(=O)CO)C[C@H]3O[C@@H]1C[C@@H](NC(=O)CCCCCN(C)C2(c3ccc(F)cc3)CC3CCC2C3)[C@H](O)[C@@H](C)O1` (stereo not given in full), which growth is on record?
**A.** 36.1%

system: SF-295 CNS; experiment: as above; details: 10 µM unless noted

**Q.** With `CN(C)C(=S)N=Nc1c(O)[nH]c2ccccc12` as the compound, how does the growth read?
**A.** 17.5%

**Q.** For `NC(N)=N/N=C(/c1ccccc1)c1ccc(F)cc1`, which growth is on record?
**A.** 3.89% (active)

**Q.** With `CC(=O)c1cc2c(N)c(C(=O)Nc3cccc4ccccc34)sc2nc1C` as the compound, how does the growth read?
**A.** 19.8%

**Q.** Which growth does the source give for `O=c1ccccc(-c2ccc(Br)cc2)c1O` here?
**A.** 17.9%

**Q.** How did the growth turn out when `CCCCC(=O)OCC1OC(n2cnc3c(=S)nc[nH]c32)C(OC(=O)CCCC)C1OC(=O)CCCC` (stereo not given) was run?
**A.** 30.3%

**Q.** With `CC/C=C\C[C@H]1C/C=C2/C(=O)C=C[C@H]2C/C=C\CCCC(=O)O1` as the compound, how does the growth read?
**A.** 23.3%

**Q.** Which growth does the source give for `CCNc1ncnc2c1cnn2C1CCCO1` (stereo not given) here?
**A.** 101%

**Q.** How did the growth turn out when `C=C1C(=O)O[C@H]2[C@H]1CC/C(COC(=O)NCCc1ccc(OC)c(OC)c1)=C\CC[C@@]1(C)O[C@@H]21` was run?
**A.** 95.8%

**Q.** How did the growth turn out when `O=C(Cc1ccc(/C=C/C(=O)c2ncc[nH]2)cc1)Nc1ccc(F)cc1` was run?
**A.** 33.1%

**Q.** Which growth does the source give for `Clc1ccc2c(NCCCNc3nc(-n4ccnc4)nc4ccccc34)ccnc2c1` here?
**A.** 89.6%

**Q.** Which growth does the source give for `CCc1nc(N)nc(N)c1C#CC(C)c1ccc(-c2ccncc2)cc1Cl` (stereo not given) here?
**A.** 10.1%

**Q.** Which growth does the source give for `Cc1cc2c3ccccc3ccc2[n+]2ccccc12` here?
**A.** 22.6%

**Q.** How did the growth turn out when `COc1ccc(SC2c3ccc(C)cc3Oc3nc(N)c(C#N)c(N)c32)cc1` (stereo not given) was run?
**A.** 44.8%

**Q.** `NC(=NC1C2CC3CC(C2)CC1C3)Nc1ccc(I)cc1` (stereo not given) was tested. Which growth did it give?
**A.** 10.7%

**Q.** For `CC(=O)OCCC/C(=C/c1cc2ccccc2c2ccccc12)[N+](=O)[O-]`, which growth is on record?
**A.** 7.66% (active)

**Q.** `COc1cc(C(=O)/C=C/c2cccnc2Nc2ccc(Cl)cc2)cc(OC)c1OC` was tested. Which growth did it give?
**A.** 7.32% (active)

**Q.** Which growth does the source give for `CCOc1ccc(-n2nc(C(=O)Nc3cc(OC)c(OC)c(OC)c3)nc2-c2cc(OC)c(OC)c(OC)c2)cc1` here?
**A.** 95.9%

**Q.** `COc1cc(-c2nn(-c3ccc(Br)cc3)cc2C(=O)O)ccc1O` was tested. Which growth did it give?
**A.** 101%

**Q.** Which growth does the source give for `COc1cc2nnc3c4cccnc4[nH]c3c2cc1OC` here?
**A.** 67.4%

**Q.** Which growth does the source give for `CCNC(=O)Oc1ccc(/C(=C(\C)c2ccc(Cl)cc2)c2ccc(OCCN(CC)CC)cc2)cc1` here?
**A.** 21.3%

**Q.** Which growth does the source give for `CCc1nc(N)nc(N)c1C#CC(C)c1cc(-c2ccnc(C)c2)c2oc(C)nc2c1` (stereo not given) here?
**A.** 5.73% (active)

**Q.** With `CC1=C(O)C(=O)C(C(C#N)(C#N)C(C#N)C#N)C1` (stereo not given) as the compound, how does the growth read?
**A.** 101%

**Q.** How did the growth turn out when `CN(C)c1ccc(NC(=O)c2ccc(/C=C/C(=O)c3ncc[nH]3)cc2)cc1` was run?
**A.** 74.6%

**Q.** Which growth does the source give for `CN(C)c1ccc(N=Nc2ccccn2)c(O)c1` here?
**A.** 19.9%

**Q.** `NC(CSC(c1ccccc1)(c1ccccc1)c1ccc(Cl)cc1)C(=O)O` (stereo not given) was tested. Which growth did it give?
**A.** 13.8%

**Q.** `Oc1ccc(N=Cc2ccccc2O)cc1` was tested. Which growth did it give?
**A.** 107%

**Q.** How did the growth turn out when `Clc1ccc2c(NCCNc3nc(N4CCCCC4)nc4ccccc34)ccnc2c1` was run?
**A.** -81.3% (active)

**Q.** Which growth does the source give for `CCN1CCN(c2nc(NCCCNc3ccnc4cc(Cl)ccc34)c3ccccc3n2)CC1` here?
**A.** 22.7%

**Q.** `CCOC(=O)c1sc(Nc2ccc(Cl)cc2)nc1C` was tested. Which growth did it give?
**A.** 16.3%

**Q.** Which growth does the source give for `CN1C(=O)C2(SCC(C(=O)NCc3ccccc3)N2C(=O)C2CCCCC2)c2ccccc21` (stereo not given) here?
**A.** 100%

**Q.** `CSc1ccc(-c2ccccc(=O)c2O)cc1` was tested. Which growth did it give?
**A.** 19.4%

**Q.** With `CC(=O)c1cc2c(N)c(C(=O)Nc3cccc(F)c3C)sc2nc1C` as the compound, how does the growth read?
**A.** 82.4%

**Q.** For `COc1ccc2c(c1)C(=O)/C(=C/c1ccccn1)CC2`, which growth is on record?
**A.** 78.2%

**Q.** With `O=C(Cc1ccc(/C=C/C(=O)c2ncc[nH]2)cc1)Nc1ccccc1` as the compound, how does the growth read?
**A.** 69.7%

**Q.** With `COc1cccc2c1C(=O)c1c(O)c3c(c(O)c1C2=O)C[C@](O)(C(=O)CO)C[C@H]3O[C@@H]1C[C@@H](NC(=O)CCCN(C)C2(c3ccc(F)cc3)CC3CCC2C3)[C@H](O)[C@@H](C)O1` (stereo not given in full) as the compound, how does the growth read?
**A.** -92.9% (active)

**Q.** Which growth does the source give for `COc1cccc2c1C(=O)c1c(O)c3c(c(O)c1C2=O)C[C@](O)(C(=O)CO)C[C@H]3O[C@@H]1C[C@@H](NC(=O)CCCCCN(C)C2(c3ccc(F)cc3)CC3CCC2C3)[C@H](O)[C@@H](C)O1` (stereo not given in full) here?
**A.** -87.9% (active)
